From PubChem
Pf growth 48h – P. falciparum growth inhibition at 48 hours (one generation). Potency, µM (highest dose often 28.7 µM), for the others: top-dose activity change, negative = inhibition, actives largely listed as inhibitors. P. falciparum luciferase growth in erythrocytes, 48 h. actives 5.9% (n = 310,000); further: potency means the concentration at half of the fitted maximal effect; on the % scale 0 is the no-effect control and ±100 the full control effect
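A one-generation exposure of luciferase-tagged malaria parasites in RPMI 1640/Albumax erythrocyte culture, 37 C and 5% CO2. Inhibition is inferred from decreased luminescence after adding detection reagent.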
Pf growth 96h – P. falciparum growth inhibition at 96 hours; P. falciparum luciferase reporter growth, 96 h; Potency, µM (titrated, usually from 28.7 µM), inactives show top-dose activity change, negative = inhibition, usual class: inhibitors; actives 6.9% (n = 320,000); AID 504834; further: potency means the concentration at half of the fitted maximal effect; on the % scale 0 is the no-effect control and ±100 the full control effect
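Parasite growth measured via integrated firefly luciferase reporter in P. falciparum. Infected erythrocytes at 2% hematocrit, 0.05% parasitemia final were treated 96 hours at 37 C under 5% CO2, and luminescence was read.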
CHX counter – affects cycloheximide protein synthesis inhibition readout, counter-screen. actives 12% (n = 300,000). max response, %. cell reporter, cycloheximide protein synthesis inhibition counterscreen. AID 2314; in the data active means max response mostly above about 13%, no sharp cut-off; inactive means mostly below about 14%; further: read at 38.3 µM for the half of the compounds with a filed dose; 0% is about no effect
Shiga toxin inh – blocks Shiga toxin action in Vero cells; inhibition, % at 38.7 µM; actives 9.2% (n = 290,000); Vero cells, Shiga toxin protein synthesis inhibition reporter; in the data active means inhibition mostly above about 28%, no sharp cut-off; inactive means mostly below about 43%; further: 0% is about no effect
Active calls of the source: *; u = inconclusive; x = no result given; [ ] = remark or other dose. In the library only some 21% were active in any assay of this set; here they are far more common. Unless noted, the call rests on the fitted dose curve; in most records, active means well fitted inhibition curve with a large enough effect; inconclusive means small, poorly fitted or top-dose-only effect, or another doubt; inactive means no such curve, though single readings can be large or run the other way.

SMILES | Pf growth 48h | Pf growth 96h | CHX counter | Shiga toxin inh
CC1C(=O)C(C)C(c2cccc(Br)c2)NC1c1cccc(Br)c1 (stereo unspecified) | -4.4%[0.00184 µM] | u | -3.9 | 2.7
CC1CCN(C(=O)c2cc(S(=O)(=O)N3CCOCC3)ccc2N2CCCC2)CC1 | u | 5.7% | x | x
CCOC(=O)c1ccc(NC(=O)CN2C(=O)CSC2=O)cc1 | 28.8% | x | 23.3* | 59.3
CNC(=O)Cn1nc(-c2ccc(C)c(S(=O)(=O)N(C)C)c2)c2ccccc2c1=O | -11.9% | 9.28µM* | 2.2 | 8.6
CC(NC(=O)c1ccco1)c1nc(-c2ccccc2)no1 (stereo unspecified) | 23.2% | 9.3% | 1.7 | -7.8
Cc1cccc(-n2ncc3c2CCCC3NC(=O)Cc2c(C)noc2C)c1C (stereo unspecified) | u | 1.0% | 16.8 | 17.6
O=C(c1ccc(Cl)cc1)N(Cc1ccco1)C1CCS(=O)(=O)C1 (stereo unspecified) | 2.4% | 7.3% | -4.0 | -5.7
COc1ccc(-c2nc(C#N)c(NCCc3ccccc3)o2)cc1 | -25.2% | 13.5% | 33.6* | 64.0*
CCNC(=O)Cc1ccc(S(=O)(=O)N2CCOCC2)s1 | u | -61.0% | x | x
COc1ccc(Cl)cc1-c1nc(-c2ccncc2)no1 | 9.4% | 0.7% | 1.7 | 21.0
Cc1ccc(C(=O)Cn2c(NCCO)nc3ccccc32)cc1 | 45.7% | u | -1.3 | 34.8
C/C(=N\Nc1nc2ccccc2[nH]1)c1ccc(Cl)s1 | 0.928µM* | u | 23.0* | 53.8*
Cc1cc(C)n(CCN(C)c2nc3nonc3nc2NC2CC2)n1 | 0.1% | 20.3% | -1.8 | -19.7
O=C(CN1CCN(C(=O)c2ccco2)CC1)Nc1ccccc1-c1ccccc1 | u | -104.5% | -5.8 | 18.5
CCCCCCCCCCCC[N+](C)(C)CCOc1ccccc1 | 4.26µM* | 2.39µM* | x | x
COCc1cc(=O)[nH]c(SCCS(=O)(=O)c2ccc(Cl)cc2Cl)n1 | 3.5% | 1.2% | 1.6 | 6.9
COCCN(CC1CCCN(C2Cc3ccccc3C2)C1)C(=O)c1cccs1 (stereo unspecified) | u | 29.3% | 27.1* | 29.0*
CCCCC(CC)COC(=O)/C=C/c1ccc(OC)cc1 (stereo unspecified) | 5.1% | 2.5% | x | x
COC(=O)c1cccc(NC(=O)CN2CCOCC2)c1 | 33.7% | 10.4µM* | 8.4 | 4.1
COc1c(OC(C)=O)c(=O)n2c3ccccc3c3ccnc1c32 | -8.4% | 24.9% | x | x
O=C(CSc1nc2ccccc2o1)Nc1ccccc1N1CCCCCC1 | u | -9.5% | 18.1 | 35.1
Cc1ccc(OCC(=O)NCCCNC(=O)c2cnccn2)cc1C | u | -7.1% | 2.6 | 2.5
Cc1ccc(C)c(S(=O)(=O)Nc2cc(SCC(=O)O)c(O)c3ccccc23)c1 | u | 20.7% | 13.7* | -1.5
CCOC(=O)CNC(=S)N(Cc1ccco1)Cc1ccccc1Cl | -14.4% | 2.62µM* | -1.6 | -12.3
Cc1ccc(NC(=O)c2sccc2C)cc1S(=O)(=O)N(C)C | 48.7% | 31.3% | 28.2* | 45.6
SMILES | Pf growth 48h | Pf growth 96h | CHX counter | Shiga toxin inh
O=C(Nc1nc2ccccc2[nH]1)c1ccc(Cl)c([N+](=O)[O-])c1 | 109.7% | 86.2% | 36.9* | 115.5*
CC(C)(C)N1C(=O)c2ccc(C(=O)NCc3ccco3)cc2C1=O | 5.2% | x | 16.2* | 5.2
O=C(NCc1ccccc1)C1CC(=O)N(c2ccc(OCC(=O)N3CCOCC3)cc2)C1 (stereo unspecified) | 8.2% | 44.4% | -3.0 | -19.5
CCCCc1ccc(-c2ccc(Br)cc2O)nc1 | x | 297.0% | 49.4* | 85.6*
CC(C)(C)OC(=O)N1CCN(C(=O)c2[nH]cnc2C(=O)Nc2cccc(Cl)c2)CC1 | 4.15µM* | u | x | x
COc1cc(CNCCSc2nnnn2C)cc(Br)c1OCc1ccccc1F | -2.5% | x | 4.7 | 0.2
CCCn1c(SCC(=O)N2CCN(S(=O)(=O)c3ccc(Cl)cc3)CC2)n[nH]c1=O | 10.4µM* | u | 2.4 | -8.5
COc1ccc(CN(C)C(=O)c2ccncc2)c(OC)c1 | 7.2% | 27.9% | 0.5 | 4.7
O=C(/C=C/Nc1cccc(C(F)(F)F)c1)C(F)(F)F | 39.0% | 47.5% | 7.5 | 32.9
CNc1oc(-c2ccccc2)nc1C#N | 21.2% | 150.0% | 19.6* | 37.5*
O=C1c2ccccc2C(=O)N1CC1=CCS(=O)(=O)C1 | -8.3% | 21.5% | -4.3 | -3.0
Cc1ccc(CN2CC(C(=O)N3CCN(c4ccccc4O)CC3)CC2=O)cc1 (stereo unspecified) | -13.5% | u | x | x
Cc1cccnc1Nc1nc(-c2ccc(O)c(O)c2)cs1 | x | -72.1% | 45.4* | 79.9*
